5 compounds from PubChem BioAssay can be followed below.

Results filed as inconclusive are left out. Calls of active or inactive are those of the source.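 How the source made its calls, unless noted: active means efflux inhibition above 0.42, the validation set average plus 4 SD; inconclusive means no clear call, values can overlap the other calls; inactive means the rest.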

Assay [1] is described as follows: yeast TOR pathway RPL19A-GFP modulators, primary screen, cell-based, S. cerevisiae, multiplex flow cytometry (AID 1862; in the data active means percent of DMSO control GFP below about 86%;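 further: lower values mimic rapamycin by blocking the RPL19A rise seen in DMSO cells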). The note with it: S. cerevisiae RPL19A-GFP strain, flow cytometry fluorescence, 3 h; at 10 µM; stronger effect = lower value. Background: A flow cytometer gives signals particle by particle.
The nature of assay [2]: modulators of MEP2-GFP levels in yeast, primary screen, S. cerevisiae, multiplex flow cytometry (AID 1867;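 active means GFP response, as percent of the DMSO control, above the screen-wide mean plus 3 SD, about 139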;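 further: median GFP channel fluorescence of barcode-gated MEP2-GFP cells measured by flow cytometry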). The note with it: S. cerevisiae MEP2-GFP strain, 3 h, at 10 µM, stronger effect = higher value, 100% means same as DMSO wells.
Assay [3] in a line: modulators of CIT2-GFP expression in yeast, primary screen, S. cerevisiae, GFP fusion, multiplex flow cytometry (AID 1870;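 active means percent response above a set limit, the screen-wide mean plus 3 SD, cut at about 130% in these data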;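 further: barcoded CIT2-GFP strain pooled with four other GFP strains with rapamycin as positive control; median GFP fluorescence per well over plate mean of DMSO wells so 100% = DMSO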). Conditions: 3 h, at 10 µM, stronger effect = higher value.
Assay [4] is described as follows: modulators of LAP4-GFP expression in yeast, primary screen, S. cerevisiae, multiplex flow cytometry (AID 1873;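 active means GFP signal, as percent of the solvent control, above the screen mean plus 3 SD, about 149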). Conditions: 3 h, at 10 µM, stronger effect = higher value.
A short description of assay [5]: modulators of AGP1-GFP expression in yeast TOR pathway, primary screen, cell-based, multiplex flow cytometry, S. cerevisiae (AID 1887;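 active means GFP signal above the screen-wide mean plus 3 SD, that is over about 124.5% of the solvent control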;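 further: AGP1-GFP fusion strain of S. cerevisiae within a five-strain barcoded multiplex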). Conditions: 3 h, at 10 µM, stronger effect = higher value.
The nature of assay [6]: inhibitors of CD8+ T cell-vesicle binding, pilot screen, LFA-1/ICAM-1 modulator project, MLPCN validation set, flow cytometry (AID 2523;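 active means response below a set limit, under 55% cells CD8-positive and vesicle-bound, and CD8 cells' 90th-percentile brightness under 279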;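 on vesicle binding response: mean PE anti-B7-1 fluorescence of CD8+ cells relative to row control; 100% = QL9-loaded vesicles with DMSO vehicle in the same plate row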). Conditions: 2C mouse CD8+ T cells, at 7 µM, stronger effect = lower value; double positive events: measured here: CD8+/vesicle+ event percentage.
In assay [7] the target is Integrin beta-1 (Homo sapiens) + Integrin alpha-4 (Homo sapiens) (UniProt P13612+P05556). Nature of the assay: inhibition of HUTS-21 binding to VLA-4, pilot screen, VLA-4 allosteric modulator project, U937 cells, HUTS-21 mAb, flow cytometry, validation set (AID 2674;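 active means inhibition above 50%, about 3 SD of the validation set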;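 further: antibody binding induced by the VLA-4 ligand LDV present at three times its Kd; 0% = LDV ligand with antibody and no compound and 100% = antibody without LDV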). The note with it: HUTS-21 LIBS mAb binding, at 6.7 µM, stronger effect = higher value, binding induced by LDV ligand.
Sequence of Integrin beta-1 (Homo sapiens) + Integrin alpha-4 (Homo sapiens) (P05556 whole entry, looked up): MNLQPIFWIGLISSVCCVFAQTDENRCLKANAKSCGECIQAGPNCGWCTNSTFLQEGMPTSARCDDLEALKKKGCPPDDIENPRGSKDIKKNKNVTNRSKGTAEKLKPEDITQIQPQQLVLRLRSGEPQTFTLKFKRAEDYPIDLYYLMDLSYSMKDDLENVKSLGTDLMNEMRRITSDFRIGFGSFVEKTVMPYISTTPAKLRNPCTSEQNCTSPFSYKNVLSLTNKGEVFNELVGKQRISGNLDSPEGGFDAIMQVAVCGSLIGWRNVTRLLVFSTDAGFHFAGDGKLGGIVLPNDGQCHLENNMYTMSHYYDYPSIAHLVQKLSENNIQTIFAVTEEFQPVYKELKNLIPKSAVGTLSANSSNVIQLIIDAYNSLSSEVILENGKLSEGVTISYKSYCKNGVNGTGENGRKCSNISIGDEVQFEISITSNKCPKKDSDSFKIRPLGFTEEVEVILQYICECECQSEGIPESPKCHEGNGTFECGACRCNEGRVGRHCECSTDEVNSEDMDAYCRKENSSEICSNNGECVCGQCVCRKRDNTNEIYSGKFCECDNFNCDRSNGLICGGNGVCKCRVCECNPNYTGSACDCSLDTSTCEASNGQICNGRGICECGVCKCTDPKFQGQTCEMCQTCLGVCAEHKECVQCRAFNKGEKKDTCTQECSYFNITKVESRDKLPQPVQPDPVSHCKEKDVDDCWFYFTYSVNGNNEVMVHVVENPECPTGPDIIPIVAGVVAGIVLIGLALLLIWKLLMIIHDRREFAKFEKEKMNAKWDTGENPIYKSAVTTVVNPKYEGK
Sequence of Integrin beta-1 (Homo sapiens) + Integrin alpha-4 (Homo sapiens) (P13612 whole entry, looked up): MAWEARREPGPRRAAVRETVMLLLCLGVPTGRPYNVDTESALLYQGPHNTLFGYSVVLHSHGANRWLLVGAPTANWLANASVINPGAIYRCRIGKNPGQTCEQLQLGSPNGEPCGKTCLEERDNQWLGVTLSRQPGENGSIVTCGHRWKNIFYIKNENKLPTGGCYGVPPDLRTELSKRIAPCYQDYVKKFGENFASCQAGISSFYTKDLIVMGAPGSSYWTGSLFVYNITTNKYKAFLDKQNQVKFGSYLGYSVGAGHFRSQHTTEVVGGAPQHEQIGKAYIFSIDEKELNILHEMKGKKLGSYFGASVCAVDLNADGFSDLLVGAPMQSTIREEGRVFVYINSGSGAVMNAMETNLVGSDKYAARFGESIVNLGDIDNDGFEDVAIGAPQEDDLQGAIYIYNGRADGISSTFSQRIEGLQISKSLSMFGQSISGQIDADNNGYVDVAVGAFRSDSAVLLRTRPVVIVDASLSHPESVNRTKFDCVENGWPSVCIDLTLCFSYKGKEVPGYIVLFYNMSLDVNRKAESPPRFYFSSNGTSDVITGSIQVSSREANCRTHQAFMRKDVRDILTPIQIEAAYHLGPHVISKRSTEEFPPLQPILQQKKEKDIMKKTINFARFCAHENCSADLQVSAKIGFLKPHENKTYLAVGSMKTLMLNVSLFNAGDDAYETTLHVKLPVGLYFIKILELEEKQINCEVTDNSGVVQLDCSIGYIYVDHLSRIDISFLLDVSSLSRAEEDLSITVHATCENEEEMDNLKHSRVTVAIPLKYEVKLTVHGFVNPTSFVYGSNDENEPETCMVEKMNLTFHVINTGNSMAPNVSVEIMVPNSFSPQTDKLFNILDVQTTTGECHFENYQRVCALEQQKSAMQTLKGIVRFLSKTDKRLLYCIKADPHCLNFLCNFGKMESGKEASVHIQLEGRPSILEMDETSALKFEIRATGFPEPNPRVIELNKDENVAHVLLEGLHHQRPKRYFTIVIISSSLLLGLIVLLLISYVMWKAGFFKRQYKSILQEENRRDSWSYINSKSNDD

Assay [8] is described as follows: superoxide lowering in aged yeast cells, pilot screen, validation compound set (AID 2706;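 active means superoxide response below 65% of plate, a cut near 3 SD across the whole screen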;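 further: yeast exposed to compound for one week at 30 degrees C before staining; 100% = mean of all compound wells on the same plate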). The note with it: S. cerevisiae aging, superoxide DHE fluorescence; at 10 µM; stronger effect = lower value.
In assay [9] the target is Beta-adrenergic receptor kinase 1 (Homo sapiens) (UniProt P25098). Nature of the assay: GRK2 binders displacing RNA aptamer, biochemical, validation, human GRK2, bead flow cytometry (AID 488806;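 active means aptamer binding inhibition above 30%, about 3 SD of noise from non-fluorescent compounds; inactive means inhibition at or below 30%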). Conditions: bead-bound GRK2, FAM-aptamer displacement, at 10 µM, stronger effect = higher value.
Sequence of Beta-adrenergic receptor kinase 1 (Homo sapiens) (P25098 whole entry, looked up): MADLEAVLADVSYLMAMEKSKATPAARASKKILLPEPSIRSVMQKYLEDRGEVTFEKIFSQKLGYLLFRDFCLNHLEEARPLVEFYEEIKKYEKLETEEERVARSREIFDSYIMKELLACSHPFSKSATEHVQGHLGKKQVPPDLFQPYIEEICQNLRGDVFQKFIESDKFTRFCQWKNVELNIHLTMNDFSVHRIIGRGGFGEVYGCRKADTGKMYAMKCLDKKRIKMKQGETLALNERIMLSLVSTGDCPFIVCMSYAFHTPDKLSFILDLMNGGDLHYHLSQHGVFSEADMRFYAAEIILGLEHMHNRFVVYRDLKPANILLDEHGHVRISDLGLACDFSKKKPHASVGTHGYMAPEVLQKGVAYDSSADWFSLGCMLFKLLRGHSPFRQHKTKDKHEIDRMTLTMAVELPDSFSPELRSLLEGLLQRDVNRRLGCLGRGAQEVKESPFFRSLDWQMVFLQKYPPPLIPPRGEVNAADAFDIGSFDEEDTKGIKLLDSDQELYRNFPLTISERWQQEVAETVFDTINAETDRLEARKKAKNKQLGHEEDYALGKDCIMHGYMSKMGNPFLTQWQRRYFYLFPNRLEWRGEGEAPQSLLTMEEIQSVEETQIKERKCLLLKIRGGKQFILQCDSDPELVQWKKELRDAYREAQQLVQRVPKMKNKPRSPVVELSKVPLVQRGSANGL
The target of assay [10] is Beta-2 adrenergic receptor (Homo sapiens) (UniProt P07550). The experiment in a line: beta2AR agonists driving receptor internalization, pilot screen, cell-based, FAP fluorogen, flow cytometry, validation set (AID 504459;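 active means percent response above 42, roughly 3 SD of non-fluorescent test compounds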;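 further: agonist-driven loss of surface beta2AR via internalization measured by FAP dye flow cytometry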). The note with it: Am2.2-beta2AR cells, FAP surface receptor flow cytometry; at 10 µM; stronger effect = higher value.
Sequence of Beta-2 adrenergic receptor (Homo sapiens) (P07550 whole entry, looked up): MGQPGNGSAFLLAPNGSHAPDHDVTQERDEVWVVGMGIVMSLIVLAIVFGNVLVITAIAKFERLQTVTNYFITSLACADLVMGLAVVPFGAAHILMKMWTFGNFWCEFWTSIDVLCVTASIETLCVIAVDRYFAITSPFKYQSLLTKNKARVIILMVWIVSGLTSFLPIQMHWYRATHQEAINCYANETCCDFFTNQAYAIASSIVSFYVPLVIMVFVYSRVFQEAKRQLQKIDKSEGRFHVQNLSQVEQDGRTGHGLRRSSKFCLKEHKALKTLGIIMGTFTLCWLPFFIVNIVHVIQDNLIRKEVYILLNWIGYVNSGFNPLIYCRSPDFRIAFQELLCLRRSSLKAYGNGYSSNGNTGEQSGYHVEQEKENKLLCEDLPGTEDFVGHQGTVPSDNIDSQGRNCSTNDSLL
The target of assay [11] is AP-2 complex subunit beta (Homo sapiens) (UniProt P63010). The experiment in a line: inhibitors of arrestin peptide binding to AP2, pilot screen, biochemical, validation set, GST-AP2 beads, flow cytometry (AID 504541;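 active means inhibition above 54%, about 3 SD of non-fluorescent compounds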;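 further: AP2 carries R879A mutation and is captured from E. coli lysate; bead-bound FITC arrestin peptide fluorescence measuring arrestin peptide binding to AP2; 0% = DMSO wells and 100% = excess unlabeled arrestin peptide control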). Conditions: FITC arrestin peptide, at 10 µM, stronger effect = higher value, AP2 beta2 appendage fragment, R879A mutant.
Sequence of AP-2 complex subunit beta (Homo sapiens) (P63010 whole entry, looked up, the tested form may be a part, one chain of several): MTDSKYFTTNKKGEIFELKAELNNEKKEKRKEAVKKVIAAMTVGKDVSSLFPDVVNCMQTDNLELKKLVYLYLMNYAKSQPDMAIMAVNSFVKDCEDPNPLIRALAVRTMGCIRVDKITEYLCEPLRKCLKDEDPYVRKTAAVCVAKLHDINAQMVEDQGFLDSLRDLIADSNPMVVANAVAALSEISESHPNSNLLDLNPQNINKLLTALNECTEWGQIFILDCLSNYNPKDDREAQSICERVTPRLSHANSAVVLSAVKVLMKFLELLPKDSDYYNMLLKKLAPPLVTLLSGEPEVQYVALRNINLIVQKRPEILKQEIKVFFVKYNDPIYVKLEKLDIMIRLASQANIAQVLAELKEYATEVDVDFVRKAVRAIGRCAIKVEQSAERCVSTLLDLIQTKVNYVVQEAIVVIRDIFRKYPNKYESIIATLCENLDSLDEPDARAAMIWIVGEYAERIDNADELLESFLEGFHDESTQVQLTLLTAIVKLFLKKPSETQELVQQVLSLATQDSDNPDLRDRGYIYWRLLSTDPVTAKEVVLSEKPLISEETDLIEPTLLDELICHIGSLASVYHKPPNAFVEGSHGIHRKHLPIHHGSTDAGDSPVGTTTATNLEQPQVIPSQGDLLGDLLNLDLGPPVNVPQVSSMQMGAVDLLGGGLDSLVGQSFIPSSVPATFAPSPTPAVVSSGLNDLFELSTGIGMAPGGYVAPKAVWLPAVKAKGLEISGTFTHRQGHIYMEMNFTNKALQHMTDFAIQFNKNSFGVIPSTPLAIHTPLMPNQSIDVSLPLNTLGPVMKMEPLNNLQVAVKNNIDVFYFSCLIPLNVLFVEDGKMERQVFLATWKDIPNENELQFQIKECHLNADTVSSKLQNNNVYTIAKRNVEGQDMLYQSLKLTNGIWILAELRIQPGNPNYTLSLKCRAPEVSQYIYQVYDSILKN
Assay [12] in a line: yeast V-ATPase proton transport modulators, S. cerevisiae, pHLuorin, HTS validation (AID 504600; in the data active means response above about 15%;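 further: plate controls were DMSO for no effect and reference compound for full effect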). The note with it: S. cerevisiae pHLuorin cytosolic pH, at 10 µM, stronger effect = higher value.
For assay [13], the system named is anti-desmoglein-3 scFv antibody binding to human DSG3. The experiment in a line: inhibitors of anti-DSG3 scFv binding to DSG3, pilot screen, biochemical, validation compound set, bead-based, flow cytometry (AID 588368;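 active means binding below the plate cutoff, the plate median minus 3 SD, with a reading above zero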;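 further: signal is the median channel fluorescence of bead-bound GFP antibody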). The note with it: Protein G beads, DSG3-Fc, scFv-GFP binding, at 10 µM, stronger effect = lower value.
The nature of assay [14]: inhibitors of fungal efflux pumps CDR1, CDR2, MDR1, pilot screen, validation compound set, multiplex, phenotypic (AID 588506).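 Further: Nile Red retained in cells so higher fluorescence means more efflux inhibition; 0 = negative control wells and 1 = enniatin B 25 µM full block.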 Conditions: S. cerevisiae pump-expressing triplex, Nile Red efflux flow cytometry; at 10 µM; stronger effect = higher value; the pumps come from Candida albicans.
The target of assay [15] is ATP-binding cassette sub-family B member 6 (Homo sapiens) (UniProt Q9NP58). Nature of the assay: ABCB6 transporter inhibitors, pilot screen, K562-ABCB6 cells, flow cytometry, validation set (AID 588550;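 active means inhibition above the screen-wide mean plus 3 SD, about 51%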;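 further: 0% = DMSO wells and 100% = benzethonium chloride 70 µM positive control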). The note with it: K562-ABCB6 porphyrin accumulation, 1 h, at 10 µM, stronger effect = higher value.
Sequence of ATP-binding cassette sub-family B member 6 (Homo sapiens) (Q9NP58 whole entry, looked up): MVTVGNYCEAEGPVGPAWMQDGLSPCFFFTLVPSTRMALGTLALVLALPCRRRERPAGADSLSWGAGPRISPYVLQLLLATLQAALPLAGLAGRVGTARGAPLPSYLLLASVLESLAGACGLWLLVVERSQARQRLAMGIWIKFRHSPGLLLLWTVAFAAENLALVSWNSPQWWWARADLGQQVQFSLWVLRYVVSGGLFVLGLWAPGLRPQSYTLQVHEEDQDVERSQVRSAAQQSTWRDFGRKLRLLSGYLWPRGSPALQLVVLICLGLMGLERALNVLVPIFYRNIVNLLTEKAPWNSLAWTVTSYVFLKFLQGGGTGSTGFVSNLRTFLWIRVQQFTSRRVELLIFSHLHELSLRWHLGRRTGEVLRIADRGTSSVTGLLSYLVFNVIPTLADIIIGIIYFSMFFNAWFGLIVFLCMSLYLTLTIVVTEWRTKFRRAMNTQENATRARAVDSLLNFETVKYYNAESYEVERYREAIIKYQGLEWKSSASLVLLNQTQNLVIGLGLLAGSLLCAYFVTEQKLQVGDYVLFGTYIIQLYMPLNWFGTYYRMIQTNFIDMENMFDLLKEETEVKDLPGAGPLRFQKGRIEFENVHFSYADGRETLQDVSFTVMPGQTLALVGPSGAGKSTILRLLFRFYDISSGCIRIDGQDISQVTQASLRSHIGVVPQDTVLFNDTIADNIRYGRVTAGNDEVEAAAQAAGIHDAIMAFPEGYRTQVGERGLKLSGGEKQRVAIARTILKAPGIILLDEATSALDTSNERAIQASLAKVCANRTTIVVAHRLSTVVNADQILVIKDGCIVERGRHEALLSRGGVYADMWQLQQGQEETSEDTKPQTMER
Assay [16] can be described thus: promoters of myeloid differentiation in arrested cells, primary screen, cell-based, GFP/MAC1 double positive, flow cytometry, validation set (AID 588685;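 active means differentiation response of at least 50%, scaled between solvent and reference control, from cells with both markers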;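 further: compound exposure lasts four days before antibody staining and flow analysis; 0% = DMSO wells and 100% = 5 µM fulvestrant positive control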). Conditions: ER-HoxA9 marrow cells, stronger effect = higher value, normalized: vehicle 0, fulvestrant 100.

A word on the inhibition: it is the drop in the measured response relative to a control, in per cent. On to `Cn1c(=O)[nH]c(=O)c2c1nc(NCc1ccco1)n2CCCc1ccccc1`, for which, in assay [1], the percent of DMSO control GFP was 101% (inactive). The GFP response vs DMSO in assay [2] is 101% (inactive); in assay [4] it was 90.1% (inactive). The percent response of DMSO control in [3] was 100% (inactive). In addition, in assay [5], the GFP response, % of DMSO was 105% (inactive). In assay [6], this compound returned a double positive events of 62.6%. In addition, the vesicle binding response in [6] was 36.6% (inactive). Also, the inhibition was -2.53% (inactive) in assay [7], 9.94% (inactive) in assay [11] and -1% (inactive) in [15]. Moreover, the superoxide response (% of plate) in assay [8] was 103% (inactive). The aptamer binding inhibition in assay [9] is 5% (inactive). Moreover, the response in assay [10] was -5.62% (inactive); in assay [12], 0.19% (inactive). Further, in assay [13], the binding (% of control) is 97.2% (inactive). The efflux inhibition (fraction of control) in assay [14] was -0.07 (inactive). Moreover, the differentiation response in assay [16] was -3.67% (inactive).

With `NC(=O)c1cccnc1`, the percent of DMSO control GFP in assay [1] is 86.7% (inactive). In addition, the GFP response vs DMSO in assay [2] was 121% (inactive); in assay [4] it was 79.8% (inactive). Moreover, in [3], the percent response of DMSO control is 110% (inactive). Moreover, the GFP response, % of DMSO in assay [5] was 98.7% (inactive). The double positive events in [6] turned out to be 45%. In addition, the vesicle binding response in [6] is 242% (inactive). Also, the inhibition in assay [7] is 7.43% (inactive); in assay [11], -4.05% (inactive); in assay [15] it was 9% (inactive). Further, in [8], the superoxide response (% of plate) was 111% (inactive). The aptamer binding inhibition in assay [9] is 3% (inactive). Besides, the response in assay [10] was 8.79% (inactive); in assay [12] it was 1.76% (inactive). Moreover, the binding (% of control) in assay [13] is 99.8% (inactive). Moreover, the efflux inhibition (fraction of control) in [14] was -0.28 (inactive). Also, in assay [16], the differentiation response is -1.64% (inactive).

As to `COc1ccc(CN2CCCC(C(=O)c3ccc(Cl)cc3)C2)cc1Cn1cccn1` (stereo not given), in assay [1], the percent of DMSO control GFP was 104% (inactive). The GFP response vs DMSO is 105% (inactive) in [2] and 95.9% (inactive) in assay [4]. Besides, in assay [3], the percent response of DMSO control is 99.7% (inactive). The GFP response, % of DMSO in assay [5] was 100% (inactive). The double positive events in assay [6] came to 61.3%. Moreover, the vesicle binding response in assay [6] is 182% (inactive). Also, the inhibition in assay [7] is -9.13% (inactive); in [11], -0.55% (inactive); in assay [15] it was 12% (inactive). Further, the superoxide response (% of plate) in assay [8] is 79.4% (inactive). Further, the aptamer binding inhibition in assay [9] was -4% (inactive). Moreover, the response in [10] is 30.8% (inactive); in assay [12], 1.1% (inactive). Further, the binding (% of control) in assay [13] is 98.5% (inactive). Besides, the efflux inhibition (fraction of control) in assay [14] is 0.05 (inactive). The differentiation response in assay [16] is -3.11% (inactive).

Regarding `Nc1ccc(S(=O)(=O)NC(=O)c2ccccc2)cc1`, the percent of DMSO control GFP in [1] was 100% (inactive). For the same compound, the figures for the GFP response vs DMSO in assay [2] and in [4] were 103% (inactive) and 99.9% (inactive), respectively. The percent response of DMSO control in [3] is 96.6% (inactive). In assay [5], the GFP response, % of DMSO is 100% (inactive). This compound also displayed a double positive events in [6] of 57.6%. In addition, the vesicle binding response in [6] was 30.6% (inactive). The values for the inhibition in assay [7], in assay [11] and in assay [15] were -6.68% (inactive), -15.4% (inactive) and 11% (inactive), respectively. Besides, the superoxide response (% of plate) in [8] is 110% (inactive). In assay [9], the aptamer binding inhibition was 1% (inactive). Besides, the response in [10] was -5.78% (inactive); in [12], 5.4% (inactive). In [13], the binding (% of control) is 99.3% (inactive). For the same compound, the efflux inhibition (fraction of control) in assay [14] is -0.07 (inactive). Further, in assay [16], the differentiation response is 1.22% (inactive).

Take `CC(=O)Oc1ccc2c(=O)c(Oc3ccccc3[N+](=O)[O-])coc2c1`: the percent of DMSO control GFP in [1] is 99.8% (inactive). The results for the GFP response vs DMSO in [2] and in [4] were 131% (inactive) and 78.7% (inactive), respectively. Also, the percent response of DMSO control in assay [3] is 111% (inactive). For the same compound, the GFP response, % of DMSO in assay [5] was 95.6% (inactive). Further, the double positive events in assay [6] worked out at 60.6%. Besides, the vesicle binding response in [6] is 188% (inactive). Also, the inhibition was -0.33% (inactive) in assay [7], -1.47% (inactive) in [11] and -4% (inactive) in assay [15]. Also, the superoxide response (% of plate) in assay [8] is 121% (inactive). In assay [9], the aptamer binding inhibition was 3% (inactive). Besides, the response in assay [10] is -4.04% (inactive); in assay [12], 0.8% (inactive). For the same compound, in assay [13], the binding (% of control) is 101% (inactive). Further, in [14], the efflux inhibition (fraction of control) is -0.06 (inactive). The differentiation response in assay [16] is 0% (inactive).
